Assay results taken from the supplement of paper PMC7411054.
Counter-ions that a name gives are not always drawn.

How the values were obtained:
Conditions in all cases: treatment time: 24 h
A549-ACTB-RAB5A = assay: phenotypically active (imaging signature differs from DMSO and reproducible) at any of 0.3-9 uM (binary (1 = active, 0 = inactive)); higher = active
Procedure, shortened: (§1)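 Each of fifteen gene-edited A549, HepG2 and WPMY1 reporter lines, marked with BFP for segmentation and GFP and RFP/FusionRed, was treated in four wells at 0.3, 1, 3 or 9 µM for 24 h prior to live imaging. Normalisation of per-well live-cell features used solvent control wells. Deviation needed ≥3 of 4 wells beyond the 95th percentile of control Euclidean distances, and reproducibility needed a median replicate Pearson correlation above the 95th percentile of non-replicates. Both were required for phenotypic activity.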

A549-CANX-COX4 = assay: as above
Procedure, shortened: as §1

A549-GM130-SQSTM1 = assay: as above
Procedure, shortened: as §1

A549-TP53BP1-CLTA = assay: as above
Procedure, shortened: as §1

A549-TUBA1B-RELA = assay: as above
Procedure, shortened: as §1

HepG2-ACTB-RAB5A = assay: as above
Procedure, shortened: as §1

HepG2-CANX-COX4 = assay: as above
Procedure, shortened: as §1

HepG2-GM130-SQSTM1 [1] = assay: as above
Procedure, shortened: as §1

HepG2-TP53BP1-CLTA = assay: as above
Procedure, shortened: as §1

HepG2-TUBA1B-RELA [2] = assay: as above
Procedure, shortened: as §1

WPMY1-ACTB-RAB5A [3] = assay: as above
Procedure, shortened: as §1

WPMY1-CANX-COX4 = assay: as above
Procedure, shortened: as §1

WPMY1-GM130-SQSTM1 [4] = assay: as above
Procedure, shortened: as §1

WPMY1-TP53BP1-CLTA = assay: as above
Procedure, shortened: as §1

WPMY1-TUBA1B-RELA = assay: as above
Procedure, shortened: as §1

WPMY1-ACTB-RAB5A [5] = assay: lowest phenotypically active concentration; higher = less potent
Procedure, shortened: as §1

HepG2-TUBA1B-RELA [6] = assay: as above
Procedure, shortened: as §1

WPMY1-GM130-SQSTM1 [7] = assay: as above
Procedure, shortened: as §1

HepG2-GM130-SQSTM1 [8] = assay: as above
Procedure, shortened: as §1

| Compound | phenotypically active (A549-ACTB-RAB5A) | phenotypically active (A549-CANX-COX4) | phenotypically active (A549-GM130-SQSTM1) | phenotypically active (A549-TP53BP1-CLTA) | phenotypically active (A549-TUBA1B-RELA) | phenotypically active (HepG2-ACTB-RAB5A) | phenotypically active (HepG2-CANX-COX4) | phenotypically active (HepG2-GM130-SQSTM1 [1]) | phenotypically active (HepG2-TP53BP1-CLTA) | phenotypically active (HepG2-TUBA1B-RELA [2]) | phenotypically active (WPMY1-ACTB-RAB5A [3]) | phenotypically active (WPMY1-CANX-COX4) | phenotypically active (WPMY1-GM130-SQSTM1 [4]) | phenotypically active (WPMY1-TP53BP1-CLTA) | phenotypically active (WPMY1-TUBA1B-RELA) | lowest phenotypically active concentration (WPMY1-ACTB-RAB5A [5]) [µM] | lowest phenotypically active concentration (HepG2-TUBA1B-RELA [6]) [µM] | lowest phenotypically active concentration (WPMY1-GM130-SQSTM1 [7]) [µM] | lowest phenotypically active concentration (HepG2-GM130-SQSTM1 [8]) [µM] |
| --- | --- | --- | --- | --- | --- | --- | --- | --- | --- | --- | --- | --- | --- | --- | --- | --- | --- | --- | --- |
| Nc1ncnc2c1c(COc1cccc(Cl)c1)nn2C1CCOCC1 | 0 (inactive) | 0 (inactive) | 0 (inactive) | 0 (inactive) | 0 (inactive) | 0 (inactive) | 0 (inactive) | 0 (inactive) | 1 (active) | 0 (inactive) | 0 (inactive) | 0 (inactive) | 0 (inactive) | 0 (inactive) | 0 (inactive) | – | – | – | – |
| Cn1cnc(N)c2ncnc1-2 [3-Methyladenine] | 0 (inactive) | 0 (inactive) | 0 (inactive) | 0 (inactive) | 0 (inactive) | 0 (inactive) | 0 (inactive) | 0 (inactive) | 0 (inactive) | 0 (inactive) | 1 (active) | 0 (inactive) | 0 (inactive) | 0 (inactive) | 0 (inactive) | 1 | – | – | – |
| Cc1nc[nH]c1C1CCN(c2nc3cccc4c3n2CCC4=O)CC1 | 0 (inactive) | 0 (inactive) | 0 (inactive) | 0 (inactive) | 0 (inactive) | 0 (inactive) | 0 (inactive) | 0 (inactive) | 1 (active) | 0 (inactive) | 0 (inactive) | 0 (inactive) | 0 (inactive) | 0 (inactive) | 0 (inactive) | – | – | – | – |
| C#CCN[C@@H]1CCc2ccccc21 [rasagiline] | 0 (inactive) | 0 (inactive) | 0 (inactive) | 0 (inactive) | 0 (inactive) | 0 (inactive) | 0 (inactive) | 0 (inactive) | 1 (active) | 1 (active) | 0 (inactive) | 0 (inactive) | 1 (active) | 1 (active) | 0 (inactive) | – | 9 | 9 | – |
| CCCCCCCN(CC)CCCC(O)c1ccc(NS(C)(=O)=O)cc1 (stereo unspecified) [ibutilide] | 0 (inactive) | 0 (inactive) | 0 (inactive) | 0 (inactive) | 0 (inactive) | 0 (inactive) | 0 (inactive) | 0 (inactive) | 0 (inactive) | 0 (inactive) | 0 (inactive) | 0 (inactive) | 1 (active) | 0 (inactive) | 0 (inactive) | – | – | 3 | – |
| NC(=O)c1ccc(I)c([N+](=O)[O-])c1 | 0 (inactive) | 0 (inactive) | 0 (inactive) | 0 (inactive) | 0 (inactive) | 0 (inactive) | 0 (inactive) | 1 (active) | 0 (inactive) | 0 (inactive) | 0 (inactive) | 0 (inactive) | 0 (inactive) | 0 (inactive) | 0 (inactive) | – | – | – | 9 |
| Cc1cc2c(s1)Nc1ccccc1N=C2N1CCN(C)CC1 [Olanzapine] | 0 (inactive) | 0 (inactive) | 0 (inactive) | 0 (inactive) | 0 (inactive) | 0 (inactive) | 0 (inactive) | 0 (inactive) | 0 (inactive) | 1 (active) | 0 (inactive) | 0 (inactive) | 0 (inactive) | 0 (inactive) | 0 (inactive) | – | 9 | – | – |
| Cc1ccc(C(=O)Oc2ccc(C(O)CNC(C)(C)C)cc2OC(=O)c2ccc(C)cc2)cc1 (stereo unspecified) [bitolterol] | 0 (inactive) | 0 (inactive) | 0 (inactive) | 0 (inactive) | 0 (inactive) | 0 (inactive) | 0 (inactive) | 0 (inactive) | 0 (inactive) | 0 (inactive) | 0 (inactive) | 1 (active) | 0 (inactive) | 0 (inactive) | 0 (inactive) | – | – | – | – |
| CN/C(=C/[N+](=O)[O-])NCCSCc1csc(CN(C)C)n1 [nizatidine] | 0 (inactive) | 0 (inactive) | 0 (inactive) | 0 (inactive) | 0 (inactive) | 0 (inactive) | 0 (inactive) | 0 (inactive) | 1 (active) | 0 (inactive) | 0 (inactive) | 0 (inactive) | 0 (inactive) | 0 (inactive) | 0 (inactive) | – | – | – | – |
| COC(=O)[C@H]1[C@H]2C[C@H]3c4[nH]c5ccccc5c4CCN3C[C@H]2CC[C@@H]1O [Rauwolscine hydrochloride] | 0 (inactive) | 0 (inactive) | 0 (inactive) | 0 (inactive) | 0 (inactive) | 0 (inactive) | 0 (inactive) | 0 (inactive) | 0 (inactive) | 0 (inactive) | 0 (inactive) | 0 (inactive) | 1 (active) | 0 (inactive) | 0 (inactive) | – | – | 3 | – |
| COC(=O)C1=C(C)NC(C)=C(C(=O)OC)C1c1ccccc1[N+](=O)[O-] [nifedipine] | 0 (inactive) | 0 (inactive) | 0 (inactive) | 0 (inactive) | 0 (inactive) | 0 (inactive) | 0 (inactive) | 0 (inactive) | 0 (inactive) | 0 (inactive) | 0 (inactive) | 0 (inactive) | 1 (active) | 0 (inactive) | 0 (inactive) | – | – | 9 | – |
| CN(C)CCCC1(c2ccc(F)cc2)OCc2cc(C#N)ccc21 (stereo unspecified) [citalopram] | 0 (inactive) | 0 (inactive) | 0 (inactive) | 0 (inactive) | 0 (inactive) | 0 (inactive) | 0 (inactive) | 0 (inactive) | 0 (inactive) | 0 (inactive) | 0 (inactive) | 0 (inactive) | 1 (active) | 0 (inactive) | 0 (inactive) | – | – | 9 | – |
| COc1ccc(C[C@@H]2c3cc(OC)c(OC)cc3CC[N@+]2(C)CCC(=O)OCCCCCOC(=O)CC[N@@+]2(C)CCc3cc(OC)c(OC)cc3[C@H]2Cc2ccc(OC)c(OC)c2)cc1OC [Cisatracurium besylate] | 0 (inactive) | 0 (inactive) | 0 (inactive) | 0 (inactive) | 0 (inactive) | 0 (inactive) | 0 (inactive) | 1 (active) | 0 (inactive) | 0 (inactive) | 0 (inactive) | 0 (inactive) | 1 (active) | 0 (inactive) | 0 (inactive) | – | – | 9 | 9 |
| CNC(=O)c1ccc(C)c(-n2c(C)cc(OCc3ccc(F)cc3F)c(Br)c2=O)c1 | 0 (inactive) | 0 (inactive) | 0 (inactive) | 0 (inactive) | 0 (inactive) | 0 (inactive) | 0 (inactive) | 0 (inactive) | 0 (inactive) | 0 (inactive) | 1 (active) | 0 (inactive) | 0 (inactive) | 0 (inactive) | 0 (inactive) | 1 | – | – | – |
| NS(=O)(=O)C#Cc1ccccc1 [pifithrin-mu] | 0 (inactive) | 0 (inactive) | 0 (inactive) | 0 (inactive) | 0 (inactive) | 0 (inactive) | 0 (inactive) | 1 (active) | 0 (inactive) | 0 (inactive) | 0 (inactive) | 0 (inactive) | 1 (active) | 0 (inactive) | 1 (active) | – | – | 9 | 3 |
| O=S(=O)(NCCCCCCc1ccccc1)c1cccc2c(Cl)cccc12 | 0 (inactive) | 0 (inactive) | 0 (inactive) | 0 (inactive) | 0 (inactive) | 0 (inactive) | 0 (inactive) | 0 (inactive) | 0 (inactive) | 1 (active) | 1 (active) | 1 (active) | 0 (inactive) | 0 (inactive) | 0 (inactive) | ≤ 0.3 | ≤ 0.3 | – | – |
| CC(C)[C@H](N)C(=O)OCC(CO)OCn1cnc2c(=O)[nH]c(N)nc21 (stereo partly specified) [valganciclovir] | 0 (inactive) | 0 (inactive) | 0 (inactive) | 0 (inactive) | 0 (inactive) | 0 (inactive) | 0 (inactive) | 0 (inactive) | 0 (inactive) | 0 (inactive) | 0 (inactive) | 0 (inactive) | 1 (active) | 0 (inactive) | 0 (inactive) | – | – | 1 | – |
| CC(C)C[C@H](NC(=O)OCC1c2ccccc2-c2ccccc21)C(=O)O | 0 (inactive) | 0 (inactive) | 0 (inactive) | 0 (inactive) | 0 (inactive) | 0 (inactive) | 0 (inactive) | 0 (inactive) | 0 (inactive) | 0 (inactive) | 1 (active) | 0 (inactive) | 0 (inactive) | 0 (inactive) | 0 (inactive) | 9 | – | – | – |
| CC1(C)CC(=O)c2c(S(C)(=O)=O)sc(Cl)c2C1 | 0 (inactive) | 0 (inactive) | 0 (inactive) | 0 (inactive) | 0 (inactive) | 0 (inactive) | 0 (inactive) | 1 (active) | 0 (inactive) | 0 (inactive) | 0 (inactive) | 0 (inactive) | 1 (active) | 0 (inactive) | 0 (inactive) | – | – | 3 | 1 |
| O=C1CCc2ccc(OCCCCN3CCN(c4cccc(Cl)c4Cl)CC3)cc2N1 [aripiprazole] | 0 (inactive) | 0 (inactive) | 0 (inactive) | 0 (inactive) | 0 (inactive) | 0 (inactive) | 0 (inactive) | 0 (inactive) | 0 (inactive) | 0 (inactive) | 0 (inactive) | 0 (inactive) | 1 (active) | 0 (inactive) | 0 (inactive) | – | – | ≤ 0.3 | – |
| CN(C)CCOC(c1ccccc1)c1ccccc1 [diphenhydramine] | 0 (inactive) | 0 (inactive) | 0 (inactive) | 0 (inactive) | 0 (inactive) | 0 (inactive) | 0 (inactive) | 0 (inactive) | 0 (inactive) | 0 (inactive) | 1 (active) | 1 (active) | 1 (active) | 1 (active) | 1 (active) | 9 | – | 9 | – |
| COc1ccc(Cn2ccc3ccc(C(=O)NO)cc32)cc1 | 0 (inactive) | 0 (inactive) | 0 (inactive) | 0 (inactive) | 0 (inactive) | 0 (inactive) | 0 (inactive) | 0 (inactive) | 0 (inactive) | 0 (inactive) | 0 (inactive) | 0 (inactive) | 1 (active) | 0 (inactive) | 0 (inactive) | – | – | 3 | – |
| COc1ccnc(CS(=O)c2nc3cc(OC(F)F)ccc3[nH]2)c1OC (stereo unspecified) [pantoprazole] | 0 (inactive) | 0 (inactive) | 0 (inactive) | 0 (inactive) | 0 (inactive) | 0 (inactive) | 0 (inactive) | 0 (inactive) | 0 (inactive) | 0 (inactive) | 1 (active) | 0 (inactive) | 0 (inactive) | 0 (inactive) | 0 (inactive) | ≤ 0.3 | – | – | – |
| CCOC(=O)c1ccc(N2NC(=O)/C(=C/c3ccc([N+](=O)[O-])o3)C2=O)cc1 | 0 (inactive) | 0 (inactive) | 0 (inactive) | 0 (inactive) | 0 (inactive) | 0 (inactive) | 0 (inactive) | 0 (inactive) | 0 (inactive) | 0 (inactive) | 0 (inactive) | 1 (active) | 1 (active) | 0 (inactive) | 0 (inactive) | – | – | 9 | – |
